From PubChem BioAssay
Rows were chosen to be rich in hits. Some 0.9% of all compounds tested hit in one or more screens of this group.
Tat export inh = inhibitors of E. coli Tat protein transport | actives 0.036% (n = 340,000) | inhibition, % at 10 µM | E. coli MC4100 TorA-mCherry Tat export, fluorescence;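 active means mean replicate inhibition at least 50% and at least half of replicates individually reaching 50%; inconclusive means only one of the two criteria met; inactive means neither criterion met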;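 further: exported cargo escapes ClpAP degradation while cytoplasmic cargo is degraded and loses fluorescence; 0% = median of neutral control wells and 100% = median of NaSCN control wells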
E coli growth-1 = inhibitors of Escherichia coli growth | actives 0.21% (n = 330,000) | AID 1053175 | OD600 absorbance (no concentration beside the values) | OD600, 23 h; hits give low values;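 active means OD600 absorbance below the run mean of sample wells minus 3.6 SD, in any replicate, cut at about 0.56 in these data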
phage Ecoli inh = E. coli growth loss with phage present; growth absorbance; inhibition, % at 11.9 µM; actives 0.26% (n = 360,000); AID 651602; in the data active means inhibition above about 11%
E coli growth-2 = counter-screen for AddAB inhibitors: E. coli growth inhibition; AID 449728; E. coli V3065 growth, OD600 absorbance, 18 h; inhibition, % at 11.9 µM; actives 0.27% (n = 330,000);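 active means inhibition above the campaign's mean inhibition across all tested compounds plus 3 SD, cut at about 9.9% in these data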;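 further: uninfected addAB+ strain grown without phage in ampicillin broth; 0% = DMSO wells and 100% = ciprofloxacin 0.95 µg/ml wells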
Calb FLC = C. albicans growth modulation with fluconazole; growth inhibition, % (test concentration not listed); AID 1979; C. albicans CaCi-2 (fluconazole-resistant clinical isolate) + fluconazole, Alamar Blue growth, 48 h; actives 0.57% (n = 300,000);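 active means growth inhibition above about 58% in most replicates, limit read from the data, passing the limit was not always enough; inconclusive means exactly half the replicates above a set limit; inactive means most replicates below a set limit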;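 further: all wells also contain fluconazole at 8 µg/ml as a sub-toxic cotreatment; 0% = median of DMSO wells and 100% = median of geldanamycin control wells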
AddAB inh = less growth of phage-infected E. coli with AddAB. E. coli expressing H. pylori AddAB, absorbance growth. inhibition, % at 11.9 µM. actives 0.29% (n = 330,000). AID 435030; in the data active means inhibition above about 12%;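 further: 0% = vehicle wells of infected cells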
AddAB confirm = confirmation screen: growth loss of phage-infected E. coli expressing H. pylori AddAB; E. coli V3065 expressing H. pylori AddAB, T4 phage, OD; T4 phage with gene 2 nonsense mutations; shares compounds with AddAB inh; actives 64% (n = 880); inhibition, % at 11.9 µM;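 active means mean inhibition above a set limit taken from the earlier primary screen, cut at about 13% in these data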;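 further: higher means less bacterial growth since AddAB block lets phage replicate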
RecBCD counter = reduces growth of phage-infected RecBCD+ E. coli, AddAB inhibitor counter-screen; actives 73% (n = 880); E. coli V66 + mutant T4 phage, OD growth; inhibition, % at 11.9 µM; shares compounds with AddAB inh;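 active means mean inhibition above the mean of solvent-only control wells plus 3 SD, cut at about 4% in these data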;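 further: optical density read after an 18 h incubation at 37 °C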
Bact viability = counter-screen for AddAB inhibitors: inhibitors of bacterial viability; actives 35% (n = 880); shares compounds with AddAB inh; inhibition, % at 11.9 µM; absorbance (AddAB counterscreen); in the data active means inhibition above about 25%
Numbers without * were called inactive.

Screening Cc1ccc(NS(=O)(=O)c2cccc(C(=O)NN=Cc3c(C)nn(-c4ccccc4)c3N3CCCC3)c2)c(C)c1 returned E coli growth-1 0.73.
`O=C(NC(=S)NNC(=O)c1ccccc1O)c1ccco1` gave Tat export inh -1, E coli growth-1 0.37*, phage Ecoli inh 6, E coli growth-2 2, Calb FLC 41, AddAB inh 14*, AddAB confirm 17*, RecBCD counter 17* and Bact viability 37*.
Screening COc1ccc(C=NNc2snc(SC)c2C#N)cc1OC returned E coli growth-1 0.77.
For Cc1ccc(S(=O)(=O)N/N=C\c2ccc([N+](=O)[O-])o2)cc1C the results were Tat export inh 11, phage Ecoli inh 9, E coli growth-2 16*, Calb FLC 7, AddAB inh 25*, AddAB confirm 100*, RecBCD counter 9.5* and Bact viability 41*.
`O=C(COc1ccccc1)NCC(c1ccco1)N1CCCCC1` (stereo not drawn) gave Tat export inh 1, E coli growth-1 0.6, phage Ecoli inh 2, E coli growth-2 98*, Calb FLC -6, AddAB inh 98*, AddAB confirm 3, RecBCD counter 3 and Bact viability 0.
CN(C)C(=NS(=O)(=O)c1ccccc1)c1ccc([N+](=O)[O-])cc1 was read as E coli growth-1 0.65.
`O=[N+]([O-])c1cc(-c2ncccn2)cs1` gave Tat export inh -1, E coli growth-1 0.6, phage Ecoli inh 10, E coli growth-2 13*, Calb FLC -1, AddAB inh 17*, AddAB confirm 100*, RecBCD counter 8.6* and Bact viability 27*.
S=c1nc[nH]c2c1ncn2C1CCCO1 (stereo not drawn) was read as Tat export inh 9, phage Ecoli inh 8, E coli growth-2 22*, Calb FLC -4, AddAB inh 26*, AddAB confirm -4, RecBCD counter 0 and Bact viability -2.
Cc1ccc(C2=CSC3=NCCN23)c(C)c1 was read as Tat export inh -1, E coli growth-1 0.71, phage Ecoli inh 1, E coli growth-2 2, Calb FLC -6 and AddAB inh 1.
Screening O=[N+]([O-])c1cnc(Sc2ccncn2)s1 returned Tat export inh -13, E coli growth-1 0.43*, phage Ecoli inh 10, E coli growth-2 12*, Calb FLC 2, AddAB inh 81*, AddAB confirm 98*, RecBCD counter 8.7* and Bact viability 35*.
For CCCS(=O)(=O)c1c(S(=O)(=O)CCC)c2c(C)cccn2c1C(=O)N/N=C/c1cc(O)cc(O)c1 the results were Tat export inh -6, phage Ecoli inh 10, E coli growth-2 8, Calb FLC 69, AddAB inh 14*, AddAB confirm 4, RecBCD counter 6.0* and Bact viability 0.
For O=C(O[C@@H]1OC2COC(=O)c3cc(O)c(O)c(O)c3-c3c(cc(O)c(O)c3O)C(=O)O[C@@H]([C@H]1O)[C@@H]2O)c1cc(O)c(O)c(O)c1 the results were Tat export inh -1, E coli growth-2 23*, Calb FLC -2, AddAB inh 22*, AddAB confirm 20*, RecBCD counter 14* and Bact viability 10.
For NC(=O)c1ccsc1NC(=O)COC(=O)c1ccc([N+](=O)[O-])o1 the results were Tat export inh 8, E coli growth-1 0.62, phage Ecoli inh 9, E coli growth-2 13*, AddAB inh 97*, AddAB confirm 97*, RecBCD counter 8.3* and Bact viability 19.
For O=C(O)c1ccc(NN=CC2=Cc3ccccc3OC2)cc1 the results were E coli growth-1 0.67.
Screening CCCCCCCCC(=O)NN=Cc1ccccn1 returned E coli growth-1 0.67.
`CCOc1ccc(Cn2cc(F)c(=O)[nH]c2=O)cc1` gave Tat export inh -9, E coli growth-1 0.65, phage Ecoli inh 3, E coli growth-2 1, Calb FLC -4 and AddAB inh 2.
Screening CCOc1ccc(NC(=O)NNC(=O)c2ccc3ccccc3c2O)cc1 returned Tat export inh -8, E coli growth-1 0.68, phage Ecoli inh 11, E coli growth-2 12*, Calb FLC 85*, AddAB inh 13*, AddAB confirm 9, RecBCD counter 12* and Bact viability 11.
`Cc1ccc(-c2oc3ccccc3c(=O)c2O)cc1` gave Tat export inh 6, E coli growth-1 0.72, phage Ecoli inh 4, E coli growth-2 13*, Calb FLC -14, AddAB inh 13*, AddAB confirm 14*, RecBCD counter 14* and Bact viability 10.
For O=[N+]([O-])c1cc(O)c2ncccc2c1 the results were E coli growth-1 0.13*, phage Ecoli inh 4, E coli growth-2 16*, Calb FLC 105*, AddAB inh 14*, AddAB confirm 34*, RecBCD counter 8.9* and Bact viability 4.
For CCn1cc(C(=O)OCC(=O)c2cc(C)n(-c3cccc(C(F)(F)F)c3)c2C)c(=O)c2ccc(C)nc21 the results were Tat export inh 16, E coli growth-1 0.72, phage Ecoli inh 6, E coli growth-2 -2, Calb FLC 0 and AddAB inh 2.
`Cc1cc(N)ncc1[N+](=O)[O-]` gave Tat export inh 1, E coli growth-1 0.64 and phage Ecoli inh 3.
N#Cc1c(NC(=O)c2ccc([N+](=O)[O-])o2)sc2c1CCC2 was read as Tat export inh 1, E coli growth-1 0.54, phage Ecoli inh 5, E coli growth-2 11*, Calb FLC 64, AddAB inh 16*, AddAB confirm 64*, RecBCD counter 7.3* and Bact viability 19.
COC(=O)c1cccc(C23CC4(C2)C(CN(Cc2cccnc2)C4c2ccccc2)C3c2ccc(C(F)(F)F)cc2)c1 (stereo not drawn) was read as E coli growth-1 0.74.
